# Test results taken from PubChem BioAssay (NCI).
# This is part of a sample that, as a whole, favours compounds with a hit. Of some 79,000 tested, about 15% had one in any assay. Unmarked numbers belong to inactive results. The source made the active and inactive calls. No stated cut-off is given here; in the data, active means growth inhibition above about 70%; inactive means the rest.
# How the values were obtained:
# [1] = NCI Yeast Anticancer Drug Screen. Data for the rad52 strain (AID 147);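 further: 0% = growth of vehicle-treated control cultures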; settings: S. cerevisiae rad52 mutant growth inhibition, stronger effect = higher value
# How it was run: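 Yeast strain carrying a DNA damage repair alteration was exposed to test compounds. Growth inhibition was measured relative to vehicle-treated controls.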
# [2] = NCI Yeast Anticancer Drug Screen. Data for the wt1 strain (AID 149);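 further: 0% = growth of vehicle-treated wt1 cultures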; settings: S. cerevisiae wt1 strain (SPY 50644) growth inhibition, stronger effect = higher value
# How it was run: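 wt1 strain grown with compound or vehicle; inhibition taken from the growth difference.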
# [3] = NCI Yeast Anticancer Drug Screen. Data for the rad50EPP+ strain (AID 151);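 further: 0% = growth of vehicle-treated control cultures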; settings: S. cerevisiae rad50 mutant strain, stronger effect = higher value
# How it was run: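 Yeast strain carrying rad50 alteration (rad50EPP+) exposed to compounds; growth inhibition measured relative to vehicle-treated controls.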
# [4] = NCI Yeast Anticancer Drug Screen. Data for the mgt1 strain (AID 153); settings: S. cerevisiae mgt1 mutant growth inhibition, stronger effect = higher value
# How it was run: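 Yeast mgt1 strain (DNA repair/cell-cycle alteration panel) exposed to compounds; growth inhibition measured relative to vehicle-treated controls.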
# [5] = NCI Yeast Anticancer Drug Screen. Data for the rad50 strain (AID 155);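 further: 0% = growth of vehicle-only cultures of the same strain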; settings: S. cerevisiae rad50 strain growth inhibition, stronger effect = higher value
# How it was run: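 DNA repair mutant yeast, compound exposure, growth read-out; inhibition is taken relative to vehicle.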
# [6] = NCI Yeast Anticancer Drug Screen. Data for the mec2-1 strain (AID 157); settings: S. cerevisiae mec2-1 strain, stronger effect = higher value
# How it was run: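 mec2-1 yeast strain, carrying an alteration in DNA damage repair or cell cycle control, was exposed to compounds; growth inhibition was measured relative to vehicle-treated controls.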
# [7] = NCI Yeast Anticancer Drug Screen. Data for the rad14 strain (AID 159);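 further: 0% = growth of vehicle-treated control cultures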; settings: S. cerevisiae rad14 strain growth inhibition, stronger effect = higher value
# How it was run: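 DNA repair-defective yeast, compound-exposed; % growth inhibition derived by comparison with vehicle-treated controls.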
# [8] = NCI Yeast Anticancer Drug Screen. Data for the sgs1 mgt1 strain (AID 161);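 further: 0% = growth of cultures given vehicle only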; settings: S. cerevisiae sgs1 mgt1 strain, stronger effect = higher value
# How it was run: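 Percent growth inhibition was derived by comparing compound-exposed mutant yeast with vehicle-exposed cultures. The strain carries alterations in DNA damage repair.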
# [9] = NCI Yeast Anticancer Drug Screen. Data for the cln2 rad14 strain (AID 165);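 further: 0% = growth equal to vehicle treated cultures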; settings: S. cerevisiae cln2 rad14 strain, stronger effect = higher value
# How it was run: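 Yeast carrying cln2 and rad14 alterations (cell cycle control and DNA damage repair) were exposed to compounds. Growth inhibition was measured against vehicle-treated controls.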
# [10] = NCI Yeast Anticancer Drug Screen. Data for the bub3 strain (AID 167); settings: S. cerevisiae bub3 mutant strain, stronger effect = higher value
# How it was run: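 In this screen, a yeast mutant lacking normal mitotic checkpoint function is challenged with compound. Relative growth versus vehicle gives the inhibition value.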
# [11] = NCI Yeast Anticancer Drug Screen. Data for the wt2 strain (AID 169);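 further: 0% = growth of vehicle-treated yeast cultures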; settings: S. cerevisiae wt2 strain growth inhibition, stronger effect = higher value
# How it was run: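 Yeast cells were exposed to test compounds, and growth inhibition was measured relative to vehicle-treated controls.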
# [12] = NCI Yeast Anticancer Drug Screen. Data for the mlh1 strain (AID 171);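 further: 0% = growth of vehicle-treated control cultures of the same strain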; settings: S. cerevisiae mlh1 strain growth inhibition, stronger effect = higher value
# How it was run: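 Yeast carrying a defined genetic alteration in DNA damage repair or cell cycle control were exposed to test compounds. Growth inhibition was measured relative to vehicle-treated controls.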
# [13] = NCI Yeast Anticancer Drug Screen. Data for the sgs1 strain (AID 173);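 further: 0% = growth of vehicle-only control cultures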; settings: S. cerevisiae sgs1 mutant, stronger effect = higher value
# How it was run: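 Yeast mutant strains carrying defined defects in DNA damage repair or cell cycle control were exposed to test compounds. Growth inhibition was scored against vehicle-treated controls.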
# [14] = NCI Yeast Anticancer Drug Screen. Data for the mlh1 rad18 strain (AID 175); settings: S. cerevisiae mlh1 rad18 strain growth inhibition, stronger effect = higher value
# How it was run: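 Growth inhibition of the yeast strain was measured after compound exposure and expressed relative to vehicle-treated controls. The strain carries defined defects in DNA damage repair.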
# [15] = NCI Yeast Anticancer Drug Screen. Data for the rad18 strain (AID 177); settings: S. cerevisiae rad18 mutant growth inhibition, stronger effect = higher value
# How it was run: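 Yeast carrying a defined DNA damage repair alteration were exposed to compounds. Growth inhibition was expressed relative to vehicle-treated controls.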
# [16] = at 5.0 µM (retest, dose inferred, filed as 0.5)
# [17] = at 50.0 µM (retest, dose inferred, filed as 5.0)
compound,measurement,setting,value
N#CSCC1COc2ccccc2O1 (stereo not drawn),growth inhibition,[1]; at 1.2 µM,-43%
same,growth inhibition,[1]; at 3.7 µM,-47%
same,growth inhibition,[1]; at 11.0 µM,-26%
same,growth inhibition,[1]; at 33.0 µM,72% (active)
same,growth inhibition,[1]; at 100.0 µM,98% (active)
same,growth inhibition,[2]; at 1.2 µM,-49%
same,growth inhibition,[2]; at 3.7 µM,-49%
same,growth inhibition,[2]; at 11.0 µM,-28%
same,growth inhibition,[2]; at 33.0 µM,54%
same,growth inhibition,[2]; at 100.0 µM,97% (active)
same,growth inhibition,[3]; at 1.2 µM,-28%
same,growth inhibition,[3]; at 3.7 µM,-18%
same,growth inhibition,[3]; at 11.0 µM,-5%
same,growth inhibition,[3]; at 33.0 µM,83% (active)
same,growth inhibition,[3]; at 100.0 µM,97% (active)
same,growth inhibition,[4]; at 1.2 µM,-25%
same,growth inhibition,[4]; at 3.7 µM,-23%
same,growth inhibition,[4]; at 11.0 µM,-9%
same,growth inhibition,[4]; at 33.0 µM,68%
same,growth inhibition,[4]; at 100.0 µM,97% (active)
same,growth inhibition,[5]; at 1.2 µM,-1%
same,growth inhibition,[5]; at 3.7 µM,1%
same,growth inhibition,[5]; [16],-5%
same,growth inhibition,[5]; at 11.0 µM,8%
same,growth inhibition,[5]; at 33.0 µM,86% (active)
same,growth inhibition,[5]; [17],89% (active)
same,growth inhibition,[5]; at 50.0 µM,88.4% (active)
same,growth inhibition,[5]; at 100.0 µM,98% (active)
same,growth inhibition,[6]; at 1.2 µM,-21%
same,growth inhibition,[6]; at 3.7 µM,-33%
same,growth inhibition,[6]; [16],-27%
same,growth inhibition,[6]; at 11.0 µM,-5%
same,growth inhibition,[6]; at 33.0 µM,87% (active)
same,growth inhibition,[6]; [17],91% (active)
same,growth inhibition,[6]; at 50.0 µM,90.8% (active)
same,growth inhibition,[6]; at 100.0 µM,97% (active)
same,growth inhibition,[7]; at 1.2 µM,-20%
same,growth inhibition,[7]; at 3.7 µM,-12%
same,growth inhibition,[7]; at 11.0 µM,-16%
same,growth inhibition,[7]; at 33.0 µM,20%
same,growth inhibition,[7]; at 100.0 µM,98% (active)
same,growth inhibition,[8]; [16],-25%
same,growth inhibition,[8]; [17],26%
same,growth inhibition,[8]; at 50.0 µM,90.6% (active)
same,growth inhibition,[9]; [16],-6%
same,growth inhibition,[9]; [17],85% (active)
same,growth inhibition,[9]; at 50.0 µM,85.3% (active)
same,growth inhibition,[10]; at 1.2 µM,-33%
same,growth inhibition,[10]; at 3.7 µM,-11%
same,growth inhibition,[10]; [16],8%
same,growth inhibition,[10]; at 11.0 µM,-16%
same,growth inhibition,[10]; at 33.0 µM,87% (active)
same,growth inhibition,[10]; [17],94% (active)
same,growth inhibition,[10]; at 50.0 µM,90.9% (active)
same,growth inhibition,[10]; at 100.0 µM,98% (active)
same,growth inhibition,[11]; at 1.2 µM,-50%
same,growth inhibition,[11]; at 3.7 µM,-51%
same,growth inhibition,[11]; at 11.0 µM,-24%
same,growth inhibition,[11]; at 33.0 µM,58%
same,growth inhibition,[11]; at 100.0 µM,96% (active)
same,growth inhibition,[12]; at 1.2 µM,-51%
same,growth inhibition,[12]; at 3.7 µM,-37%
same,growth inhibition,[12]; at 11.0 µM,-27%
same,growth inhibition,[12]; at 33.0 µM,77% (active)
same,growth inhibition,[12]; at 100.0 µM,97% (active)
same,growth inhibition,[13]; at 1.2 µM,-46%
same,growth inhibition,[13]; at 3.7 µM,-42%
same,growth inhibition,[13]; at 11.0 µM,-8%
same,growth inhibition,[13]; at 33.0 µM,73% (active)
same,growth inhibition,[13]; at 100.0 µM,97% (active)
same,growth inhibition,[14]; [16],5%
same,growth inhibition,[14]; [17],94% (active)
same,growth inhibition,[14]; at 50.0 µM,88.2% (active)
same,growth inhibition,[15]; at 1.2 µM,-21%
same,growth inhibition,[15]; at 3.7 µM,-22%
same,growth inhibition,[15]; at 11.0 µM,17%
same,growth inhibition,[15]; at 33.0 µM,91% (active)
same,growth inhibition,[15]; at 100.0 µM,98% (active)
